# Measured values as given in PubChem BioAssay (Tox21).
# Results filed as inconclusive are left out. A number with no mark means an inactive call. Active and inactive are the calls of the source. The call rests on the fitted dose curve; in most records, active means well fitted cell-killing curve with a large enough effect in the repeat runs; inconclusive means weak or mixed curves; inactive means flat fitted curve, though single readings scatter.
# Test: qHTS RealTime-Glo MT Cell Viability Assay in HepG2 cells - 32 hour (AID 1224877); further: nearly all actives have a fitted effect of over 55% in size
# Conditions: RealTime-Glo luminescence; series mostly up to 76.8 µM; activity change, negative = cytotoxic: at the top concentration
# Excerpt: U.S. Tox21 Program National Center for Advancing Translational Sciences [NCATS] NIH Chemical Genomics Center [NCGC] U.S. Environmental Protection Agency [EPA] National Institutes of Environmental Health Sciences [NIEHS] National Toxicology Program [NTP] U.S. Food and Drug Administration [FDA] Tox21 Assay Overview: Measure of cell viability is critical in the cell-base assay. Analysis of cell viability is necessary for the characterization of cell responses to cytotoxic drugs and environmental stress. A RealTime-Glo MT Cell Viability Assay to monitor cell viability in real time of continues cell culture during 40 hours of compound treatment was used to screen Tox21 10K library compounds in HepG2 cells. The RealTime-Glo MT Cell Viability Assay is a nonlytic, homogeneous, bioluminescent method to measure cell viability in real time using a simple, plate-based method. The assay involves adding NanoLuc luciferase and a cell-permeant prosubstrate to cells in culture. Viable cells reduce the proprietary prosubstrate to generate a substrate for NanoLuc luciferase. This substrate diffuses from cells into the surrounding culture medium, where it is rapidly used by the NanoLuc Enzyme to produce a luminescent signal. The signal correlates with the number of viable cells, making the assay well suited for cytotoxicity studies.
# Tox21 Assay Protocol Summary: The mixture of HepG2 cell suspension and reagents were dispensed at 600cells/6 ul/well in 1536-well tissue culture treated black solid bottom plates using a Multidrop dispenser. After the assay plates were incubated at a 37 C/5% CO2 incubator for 5 hours, 23 nL of compounds dissolved in DMSO, positive and negative controls was transferred to the assay plate by a pintool work station. The plates were incubated at 37 C for 40 hours. The luminescence intensity were measured at 0h, 8h, 16h, 24h, 32h and 40h time points using ViewLux plate reader during compound treatment.
# On the % scale 0 is the no-effect control and ±100 the full control effect; potency means the concentration at half of the fitted maximal effect.
Compound,"activity change, negative = cytotoxic",Potency
Oc1cccc(Nc2ccccc2)c1,-2.25%,
CC(C)C(O)(c1ccc(OC(F)(F)F)cc1)c1cncnc1 (stereo not given),-1.84%,
CCOC(=O)c1ccc(OCCN2C[C@H](O)[C@@H](O)[C@H](O)[C@H]2CO)cc1,3.67% [at 35.3 µM],
CC(C)COCC(CN(Cc1ccccc1)c1ccccc1)N1CCCC1 (stereo not given),,21.3 µM (active)
CC(=O)Oc1ccc([N+](=O)[O-])cc1CCl,-11.3%,
CC1=C(Br)C(=O)C(Br)=C/C1=C(/c1ccccc1S(=O)(=O)O)c1cc(Br)c(O)c(Br)c1C,-2.02% [at 35.3 µM],
CN(C)CCC=C1c2ccccc2C=Cc2ccccc21,-15.8% [at 35.3 µM],
O=C(OC(=O)c1ccccc1)c1ccccc1,1.1%,
CCCCCCC(C)(C)C(=O)O,1.86%,
CC(=O)c1cc2ccccc2s1,0.577% [at 35.3 µM],
CN1C(=O)OC(C)(C)C1=O,-2.74%,
CC(=O)OCCN(CCOC(C)=O)c1ccc(N=Nc2ccc([N+](=O)[O-])cc2C#N)cc1,-3.39%,
CCCCCC[C@@H](O)C/C=C\CCCCCCCC(=O)O,3.23%,
C=C(C)CCCC(C)CCO (stereo not given),3.74%,
CCc1ccccc1,0.152%,
CCOC(=O)OC(C)OC(=O)[C@@H]1N2C(=O)[C@@H](NC(=O)[C@H](N)c3ccccc3)[C@H]2SC1(C)C (stereo not given in full),1.18% [at 35.3 µM],
CCC(C)COC(=O)CC(C)C (stereo not given),-4.28%,
Nc1ncnc2c1ncn2[C@H]1CC[C@@H](CO)O1,0.392%,
C[C@@]12CCC[C@H]1[C@@H]1CC[C@H]3C[C@@H](O)CC[C@]3(C)[C@H]1CC2,1.45% [at 35.3 µM],
CC1=Nc2ccc3ccccc3c2C1(C)C,-5.86%,

Compound,"activity change, negative = cytotoxic",Potency
COc1cc(N)c(Cl)cc1C(=O)NC1CCN(CCCOc2ccc(F)cc2)CC1OC (stereo not given),-18.4% [at 35.3 µM],
CCC1NC(=O)c2cc(S(N)(=O)=O)c(Cl)cc2N1 (stereo not given),1.5% [at 35.3 µM],
Oc1c(I)cc(I)c2cccnc12,-7.54% [at 35.3 µM],
OC1(c2ccccc2)CCNCC1,-0.217% [at 35.3 µM],
C[C@@H]1CN(CCCn2c3ccccc3c3ccccc32)C[C@H](C)N1,,23.9 µM (active)
Nc1nc2ccc([N+](=O)[O-])cc2s1,4.13%,
C(=C\c1ccccc1)/c1ccccc1,1.54%,
Cc1ccco1,1.04%,
CCOC(=O)c1ccc(I)cc1,7.38%,
C[C@]1(Cn2ccnn2)[C@H](C(=O)O)N2C(=O)C[C@H]2S1(=O)=O,-0.654% [at 35.3 µM],
CC=C(Cl)Cl,-3.06%,
CCCCCCCCCCC(=O)O,0.0864%,
COC(=O)CS,-0.538%,
O=C1C(=O)c2ccccc2C(O)=C1C1CCC(c2ccc(Cl)cc2)CC1 (stereo not given),0.0604% [at 35.3 µM],
Cc1cscn1,-0.806%,
CC(C)Nc1cccnc1N1CCN(C(=O)c2cc3cc(NS(C)(=O)=O)ccc3[nH]2)CC1,-3.65% [at 35.3 µM],
CCCCN(CCN(CCCC)C(=O)N1CCOCC1)C(=O)N1CCOCC1,-10.9% [at 35.3 µM],
C=C(C)C(=O)OCCCCCCCCCCCCC,2.7%,
CCCCCCCC/C=C\CCCCCCCCCCCC(=O)O,1.96%,
N#[N+]c1ccc2c(S(=O)(=O)[O-])cccc2c1O,-1.88%,
